Experiment [1] in a line: Nuclear factor erythroid 2-related factor 2/antioxidant responsive element (Nrf2/ARE) small molecule agonists: qHTS cell viability counter screen in human keratinocytes (AID 1919968; active = well fitted curve in the direction sought with a large enough effect in the repeat runs; an effect the other way counts as inactive or inconclusive; note: nearly all actives have a fitted effect of over 55% in size). A digest of the protocol:
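Measured as CellTiter-Fluor fluorescence, this readout tracks cytotoxicity in the same wells as the ARE-luciferase screen. HaCaT reporter cells (1,500/well) received compounds after a 5 h pre-incubation and were exposed for 23 h.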
A general note: qHTS replaces the single test concentration by a dilution series.

The nature of experiment [2]: Nuclear factor erythroid 2-related factor 2/antioxidant responsive element (Nrf2/ARE) small molecule agonists: luciferase reporter gene qHTS assay in human keratinocytes (AID 1919969). Note: nearly all actives have a fitted effect of over 35% in size. Note: potency is the fitted concentration of half-maximal effect. A general note: Reporter assays use an easily measured gene product as a stand-in for the process of interest.
In experiment [3] the target is Gonadotropin-releasing hormone receptor (Homo sapiens) (UniProt P30968). Description: Human gonadotropin-releasing hormone receptor (GnRHR) small molecule agonists, calcium flux assay in GnRHR-HEK293 cells (AID 1920063). Note: nearly all actives have a fitted effect of over 35% in size. A digest of the protocol: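 Fluorescence kinetics (480 nm excitation, 540 nm emission; 3 min, 1 s steps) report calcium mobilisation in human GnRHR-HEK293 cells in agonist mode. Dye incubation: 1 h, 37 C.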
Chain of Gonadotropin-releasing hormone receptor (Homo sapiens) (P30968 whole entry, looked up): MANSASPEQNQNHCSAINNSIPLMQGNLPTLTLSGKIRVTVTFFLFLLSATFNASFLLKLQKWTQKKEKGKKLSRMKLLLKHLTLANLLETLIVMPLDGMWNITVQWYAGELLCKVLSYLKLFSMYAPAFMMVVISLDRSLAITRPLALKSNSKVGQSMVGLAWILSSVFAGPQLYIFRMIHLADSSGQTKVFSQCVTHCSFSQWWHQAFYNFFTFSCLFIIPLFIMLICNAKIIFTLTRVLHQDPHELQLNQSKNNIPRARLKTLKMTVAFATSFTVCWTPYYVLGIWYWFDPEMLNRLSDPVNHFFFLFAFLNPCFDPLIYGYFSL
Background: Calcium assays in cells follow changes in intracellular calcium, usually with a dye or a luminescent sensor.

In experiment [4] the target is KiSS-1 receptor (Homo sapiens) (UniProt Q969F8). Description: Human kisspeptin (KISS1R) small molecule agonists, calcium flux assay in KISS1R-HEK293 cells (AID 1920064; active = well fitted curve in the direction sought with a large enough effect in the repeat runs; an effect the other way counts as inactive or inconclusive). A digest of the protocol:
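Measures KISS1R agonism through calcium-sensitive dye fluorescence in stably transfected HEK293 cells, read for 3 min after pin-tool compound delivery; 15-point titrations in triplicate.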

Experiment [5] in a line: G protein-coupled receptor (GPCR) small molecule agonists, calcium flux assay: HEK293 wild type cell line counter screen (AID 1920065). A digest of the protocol: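 Readout: fluorescence at 480 nm excitation/540 nm emission, sampled at 1 s intervals for 3 min. Cells had been cultured 18 h, then dye-loaded 1 h at 37 C before compound or ATP addition.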
The nature of experiment [6]: p53 small molecule agonists, cell-based qHTS assay with human liver microsomes (AID 1963577). A digest of the protocol:
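p53RE-bla reporter cells were pre-incubated 5 h at 37 C, then treated with compounds plus human liver microsomes (0.5 mg/mL final) and NADPH (0.5 mg/mL final) for 16 h at 37 C. Beta-lactamase activity was read by LiveBLAzer fluorescence after 2 h at room temperature.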

A short description of experiment [7]: p53 small molecule agonists, cell-based qHTS assay with rat liver microsomes (AID 1963578). A digest of the protocol: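 p53RE-bla cells were exposed to compounds together with rat liver microsomes (0.5 mg/mL final) and NADPH (0.5 mg/mL final) for 16 h at 37 C, then read by LiveBLAzer beta-lactamase fluorescence after 2 h at room temperature.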
A short description of experiment [8]: p53 small molecule agonists, cell-based qHTS assay with human liver microsomes: qHTS cell viability counter screen (AID 1963579). Note: nearly all actives have a fitted effect of over 45% in size. A digest of the protocol:
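p53RE-bla cells (4,000/well) were pre-incubated 5 h at 37 C, then given compounds in DMSO plus human liver microsomes (0.5 mg/mL final) and NADPH (0.5 mg/mL final) for 16 h at 37 C. Viability was read by CellTiter-Glo luminescence.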

Experiment [9] is described as follows: p53 small molecule agonists, cell-based qHTS assay with rat liver microsomes: qHTS cell viability counter screen (AID 1963580). Note: nearly all actives have a fitted effect of over 45% in size. A digest of the protocol: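 Viability is assessed in parallel with the p53 reporter read: HCT-116 p53RE-bla cells receive compounds plus rat microsomes and NADPH (0.5 mg/mL final apiece), incubate 16 h at 37 C, and then CellTiter-Glo luminescence is recorded.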

Experiment [10] in a line: p53 small molecule agonists, cell-based qHTS assay (AID 1963582; active = well fitted activation curve with a large enough effect in the signal ratio in the repeat runs, not every such curve was filed as active; the % refers to the signal ratio). A digest of the protocol:
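Compounds are pin-transferred in DMSO onto p53RE-bla cells and incubated 16 h at 37 C. The B/G FRET beta-lactamase substrate is then applied for 2 h at RT and fluorescence recorded.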

The target in experiment [11] is 5-hydroxytryptamine receptor 2A (Homo sapiens) (UniProt P28223). Description: 5-hydroxytryptamine receptor 2A (HTR2A) small molecule antagonists, cell-based qHTS assay (AID 1963586). Note: nearly all actives have a fitted effect of over 45% in size. Note: potency is the fitted concentration of half-maximal effect. A digest of the protocol:
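Antagonist-mode intracellular calcium assay: DOI (4 nM) added after 5 min compound pre-incubation at room temperature to dye-loaded HTR2A-CHO cells. Fluorescence followed for 3 min, sampled every second.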

Experiment [12] has the same target. Description: 5-hydroxytryptamine receptor 2A (HTR2A) small molecule agonists, cell-based qHTS assay (AID 1963587). Note: nearly all actives have a fitted effect of over 30% in size. A digest of the protocol:
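CHO cells stably expressing human HTR2A, plated 18 h, loaded with calcium dye 1 h at 37 C. Agonist mode: compounds added and intracellular calcium fluorescence recorded kinetically for 2 min at 1 sec intervals.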

In experiment [13] the target is Muscarinic acetylcholine receptor M1 (Homo sapiens) (UniProt P11229). Description: Cholinergic receptor muscarinic 1 (CHRM1) small molecule antagonists, cell-based qHTS assay (AID 1963588). Note: nearly all actives have a fitted effect of over 40% in size. Note: potency is the fitted concentration of half-maximal effect. A digest of the protocol:
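CHRM1-CHO calcium-flux assay, antagonist mode. Cells were seeded 18 h, dye-loaded 1 h at 37 C and given compound for 5 min at RT, then acetylcholine was added at 50nM. FDSS fluorescence was read 3 min; 15 concentrations, three runs.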

The target is the same in experiment [14]. Description: Cholinergic receptor muscarinic 1 (CHRM1) small molecule agonists, cell-based qHTS assay (AID 1963589). Note: nearly all actives have a fitted effect of over 35% in size. A digest of the protocol:
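Each compound was tested at 15 concentrations across three independent runs on dye-loaded CHO cells stably expressing human CHRM1, reading intracellular calcium fluorescence kinetically at 1 sec intervals.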

A short description of experiment [15]: cAMP Responsive Elements (CRE) small molecule antagonists, cell-based qHTS assay (AID 1963591; active = well fitted inhibition curve with a large enough effect in the signal ratio in the repeat runs, not every such curve was filed as active; the % refers to the signal ratio). A digest of the protocol:
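Inhibition of NKH477-driven (0.25 uM final) CRE-beta-lactamase signal in HEK293T cells, 3 h compound exposure at 37 °C, detected by FRET substrate fluorescence.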

Experiment [16] has as its target Beta-2 adrenergic receptor (Homo sapiens) (UniProt P07550). Description: Adrenergic beta2 receptor (ADRB2) small molecule antagonists, cell-based qHTS assay (AID 1963592). Note: series mostly up to about 92 µM; nearly all actives have a fitted effect of over 50% in size. A digest of the protocol:
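Cells (CHO, stable ADRB2 overexpression) incubated 18-20hr at 37C; compounds added from DMSO; agonist mix (1nM isoproterenol, 100uM IBMX, 25uM Ro-20-1724) added; 0.5hr RT; d2-cAMP and anti-cAMP-cryptate added; 1hr RT; 665/615 nm read.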

Experiment [17] addresses D(2) dopamine receptor (Homo sapiens) (UniProt P14416). Description: Dopamine D2 receptor (DRD2) small molecule antagonists, cell-based qHTS assay (AID 1963595; active = well fitted inhibition curve with a large enough effect in the signal ratio in the repeat runs, with a control signal flat; the % refers to the signal ratio). A digest of the protocol:
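HEK293 cells stably expressing DRD2, preincubated with 0.1 mM Ro20-1724 and compounds 10 min, were stimulated with 200 nM NKH477 plus 12 nM quinpirole for 30 min at room temperature; cAMP measured by HTRF (665/620 nm).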

Experiment [18] has the same target. Description: Dopamine D2 receptor (DRD2) small molecule agonists, cell-based qHTS assay (AID 1963594). Note: nearly all actives have a fitted effect of over 35% in size. A digest of the protocol: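 HEK293 cells stably expressing human DRD2, pre-treated with PDE inhibitor Ro20-1724 (0.1 mM final) and compound 10 min at room temperature, then stimulated with NKH477 (200nM […]) for 30 min. cAMP read by HTRF (665/620 nm).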

Experiment [19] is described as follows: cAMP Responsive Elements (CRE) small molecule agonists, cell-based qHTS assay (AID 1963590). A digest of the protocol: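 Cell line: CRE-bla HEK 293T; medium DMEM/10% dialyzed FBS/0.1 mM NEAA/1 mM pyruvate/25 mM HEPES; 3 h compound exposure; beta-lactamase FRET readout after 2 h substrate loading at RT.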
Experiment [20] concerns the target Beta-2 adrenergic receptor (Homo sapiens) (UniProt P07550). Description: Adrenergic beta2 receptor (ADRB2) small molecule agonists, cell-based qHTS assay (AID 1963593).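 Note: CHO cells stably overexpressing human ADRB2.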 A digest of the protocol:
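CHO cells stably over-expressing ADRB2 were plated overnight at 37C, then dosed with compounds plus a stimulation mix containing 100uM IBMX and 25uM Ro-20-1724 for 0.5hr at room temperature. cAMP was measured by HTRF competition, 1hr.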

Unmarked numbers belong to inactive results. Records with an inconclusive call do not appear. Calls of active or inactive are those of the source. Unless noted, calls come from the whole dose curve.

Chain of KiSS-1 receptor (Homo sapiens) (Q969F8 whole entry, looked up): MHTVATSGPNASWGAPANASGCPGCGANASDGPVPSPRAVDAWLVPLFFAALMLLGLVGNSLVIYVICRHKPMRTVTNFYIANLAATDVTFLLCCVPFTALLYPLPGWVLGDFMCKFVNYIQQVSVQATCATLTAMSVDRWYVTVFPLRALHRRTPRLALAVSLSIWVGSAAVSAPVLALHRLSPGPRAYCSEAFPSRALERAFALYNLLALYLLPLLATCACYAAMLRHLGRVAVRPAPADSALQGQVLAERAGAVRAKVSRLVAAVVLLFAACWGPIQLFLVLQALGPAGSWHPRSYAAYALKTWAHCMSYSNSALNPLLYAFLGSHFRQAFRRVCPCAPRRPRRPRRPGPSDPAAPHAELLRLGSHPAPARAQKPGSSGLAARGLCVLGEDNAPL
Chain of D(2) dopamine receptor (Homo sapiens) (P14416 whole entry, looked up): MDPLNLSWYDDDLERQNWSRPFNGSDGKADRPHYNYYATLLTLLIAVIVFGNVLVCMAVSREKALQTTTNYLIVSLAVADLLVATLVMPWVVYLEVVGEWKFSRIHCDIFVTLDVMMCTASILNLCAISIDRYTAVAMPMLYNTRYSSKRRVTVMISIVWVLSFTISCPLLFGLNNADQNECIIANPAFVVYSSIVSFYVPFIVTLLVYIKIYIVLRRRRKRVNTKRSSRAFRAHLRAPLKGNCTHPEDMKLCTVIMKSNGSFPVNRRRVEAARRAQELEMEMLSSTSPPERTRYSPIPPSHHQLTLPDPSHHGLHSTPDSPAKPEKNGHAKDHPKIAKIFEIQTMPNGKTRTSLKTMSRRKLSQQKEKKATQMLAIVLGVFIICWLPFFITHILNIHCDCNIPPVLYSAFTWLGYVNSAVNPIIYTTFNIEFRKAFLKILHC
Chain of 5-hydroxytryptamine receptor 2A (Homo sapiens) (P28223 whole entry, looked up): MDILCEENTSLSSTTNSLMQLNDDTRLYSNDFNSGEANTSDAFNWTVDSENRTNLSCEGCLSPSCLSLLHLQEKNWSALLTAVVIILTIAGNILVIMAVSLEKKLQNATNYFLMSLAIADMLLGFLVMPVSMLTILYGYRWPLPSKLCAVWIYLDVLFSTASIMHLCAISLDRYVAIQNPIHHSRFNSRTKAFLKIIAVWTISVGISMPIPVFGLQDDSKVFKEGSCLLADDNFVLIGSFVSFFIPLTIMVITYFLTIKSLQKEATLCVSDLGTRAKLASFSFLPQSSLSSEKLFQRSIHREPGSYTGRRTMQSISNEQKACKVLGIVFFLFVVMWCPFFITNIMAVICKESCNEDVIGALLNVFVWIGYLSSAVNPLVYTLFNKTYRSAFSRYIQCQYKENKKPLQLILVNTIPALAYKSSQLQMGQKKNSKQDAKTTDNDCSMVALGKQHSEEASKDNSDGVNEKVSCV
Chain of Beta-2 adrenergic receptor (Homo sapiens) (P07550 whole entry, looked up): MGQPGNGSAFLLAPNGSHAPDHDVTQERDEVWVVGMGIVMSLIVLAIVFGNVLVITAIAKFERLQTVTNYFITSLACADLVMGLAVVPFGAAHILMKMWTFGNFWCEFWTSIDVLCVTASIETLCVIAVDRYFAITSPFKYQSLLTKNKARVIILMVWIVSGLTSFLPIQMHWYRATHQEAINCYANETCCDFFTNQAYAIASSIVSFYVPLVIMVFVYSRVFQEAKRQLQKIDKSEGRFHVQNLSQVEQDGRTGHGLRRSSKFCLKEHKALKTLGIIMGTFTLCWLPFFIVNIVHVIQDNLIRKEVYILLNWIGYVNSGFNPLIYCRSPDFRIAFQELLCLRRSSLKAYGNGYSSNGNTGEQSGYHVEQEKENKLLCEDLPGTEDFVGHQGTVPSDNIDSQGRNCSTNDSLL
Chain of Muscarinic acetylcholine receptor M1 (Homo sapiens) (P11229 whole entry, looked up): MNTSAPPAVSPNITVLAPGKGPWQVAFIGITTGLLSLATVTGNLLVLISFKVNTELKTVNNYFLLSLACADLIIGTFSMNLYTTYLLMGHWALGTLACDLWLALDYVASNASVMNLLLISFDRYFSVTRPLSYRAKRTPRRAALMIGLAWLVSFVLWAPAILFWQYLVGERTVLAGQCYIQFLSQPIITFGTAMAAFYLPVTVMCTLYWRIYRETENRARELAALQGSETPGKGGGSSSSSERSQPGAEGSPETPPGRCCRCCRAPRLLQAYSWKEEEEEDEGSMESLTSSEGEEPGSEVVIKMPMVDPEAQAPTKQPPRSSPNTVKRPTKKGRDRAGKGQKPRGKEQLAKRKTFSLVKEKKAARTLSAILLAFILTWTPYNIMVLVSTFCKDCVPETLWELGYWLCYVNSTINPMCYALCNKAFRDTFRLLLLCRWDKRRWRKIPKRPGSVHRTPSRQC

As for `O=C(O)c1ccc(Cl)c(Cl)c1`, the Potency entry in [1], in [2], in experiment [3], in experiment [6], in [7] and in [8] was “inactive” each time. For the same compound, the Potency entry in experiment [9], in experiment [10], in experiment [11], in experiment [12], in experiment [13] and in experiment [14] was “inactive” each time. Moreover, the Potency entry in experiment [15], in experiment [16] and in experiment [17] was “inactive” throughout. The result in experiment [4] and in [5] was inactive.

`Cc1ccc(Cl)c(OCC(O)CNC(C)(C)C)c1` (configuration not stated): the Potency result in experiment [1], in experiment [2], in experiment [3], in experiment [6], in [7] and in [8] was “inactive” in each case. Further, the Potency entry in [9], in experiment [10], in experiment [12], in experiment [13], in [14] and in experiment [15] was “inactive” throughout. Moreover, the Potency entry in [17] was “inactive”. Further, the outcome in experiment [4] and in experiment [5] was inactive.

Take `CCCCCN(CCCOC)C(=O)C(CCC(=O)O)NC(=O)c1ccc(Cl)c(Cl)c1` (configuration not stated): the Potency result in experiment [1], in experiment [2], in [3], in [6], in experiment [7] and in [8] was “inactive” in each case. In addition, the Potency result in [9], in experiment [10], in experiment [11], in experiment [12], in experiment [14] and in experiment [16] was “inactive” throughout. Further, the Potency entry in experiment [18] and in experiment [17] was “inactive” in each case. The result in experiment [4] and in experiment [5] was inactive.

As to `C=C(C)C(=O)OCCN(CC)CC`, the Potency entry in [1], in experiment [2], in experiment [3], in experiment [6], in experiment [7] and in [8] was “inactive” throughout. Further, the Potency entry in experiment [9], in experiment [10], in experiment [12], in experiment [14], in [19] and in experiment [15] was “inactive” throughout. The Potency result in [16] and in experiment [18] was “inactive” throughout. Further, the outcome in [4] and in experiment [5] was inactive.

On to `CCCCOCCOC(=O)COc1cc(Cl)c(Cl)cc1Cl`, for which the Potency result in [1], in experiment [2], in [3], in [6], in experiment [7] and in experiment [8] was “inactive” in each case. Also, the Potency entry in experiment [9], in [10], in experiment [12], in [14], in [15] and in experiment [16] was “inactive” each time. Further, the Potency entry in experiment [18] and in experiment [17] was “inactive” each time. The result in [4] and in experiment [5] was inactive. Also, in experiment [11], the Potency was 9.42 µM (active).

As to `CCCC(=O)C(=O)O`, the Potency entry in [1], in [2], in experiment [3], in [6], in experiment [7] and in experiment [8] was “inactive” throughout. Also, the Potency entry in experiment [9], in [10], in experiment [11], in experiment [12], in [14] and in experiment [15] was “inactive” each time. Moreover, the Potency result in experiment [18] and in [17] was “inactive” in each case. Besides, the outcome in experiment [4] and in experiment [5] was inactive. The Potency in experiment [13] is 10.6 µM (active).

On to `C=CC(=O)OCCOC(=O)CCC(=O)O`, for which the Potency entry in experiment [1], in experiment [3], in [6], in [7], in experiment [8] and in experiment [9] was “inactive” throughout. The Potency result in experiment [10], in experiment [11], in [12], in experiment [13], in experiment [14] and in experiment [20] was “inactive” in each case. In addition, the Potency result in experiment [18] and in experiment [17] was “inactive” each time. In addition, in experiment [2], the Potency is 61.1 µM (active). The outcome in experiment [4] and in experiment [5] was inactive.

Turning to `COc1ccc(-n2nc(C(F)F)cc2-c2ccc(S(C)=O)cc2)cc1` (configuration not stated), the Potency entry in experiment [1], in experiment [2], in [3], in experiment [6], in experiment [7] and in [8] was “inactive” throughout. Also, the Potency result in [9], in experiment [10], in experiment [11], in [12], in experiment [13] and in experiment [14] was “inactive” in each case. Also, the Potency entry in experiment [16], in experiment [20] and in experiment [17] was “inactive” in each case. Moreover, the outcome in experiment [4] and in experiment [5] was inactive.

The values are drawn from PubChem BioAssay (Tox21).
